Reference: the supplement of paper PMC13392028

System: PvIESI-1 RRM domain (Plasmodium vivax PVP01_0939900 aa 896-1203, GST fusion)
Assay: RBNS R-value (6-mer enrichment in protein-bound RNA vs input library) (ratio); higher = stronger binding preference; the methods of the paper give 50 / 100 / 500 nM protein instead
How it was run: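 Values come from one replicate, scored over 6-mers. The R-value expresses enrichment of each motif in bound RNA over the input library, from the Burge lab pipeline. Bound RNA was obtained by incubating purified, E. coli-expressed GST-tagged RNA-recognition-motif regions of orthologues from three Plasmodium species with a random 40-mer in vitro transcribed RNA library at room temperature, capturing on glutathione magnetic agarose beads, and reverse transcribing it with the input for MiSeq sequencing.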

Row | Sequence | RBNS R-value (protein concentration: 250 nM) | RBNS R-value (protein concentration: 500 nM) | RBNS R-value (protein concentration: 1000 nM)
1 | CUGAUU | 3.89 | 4.11 | 3.75
2 | UGAUGG | 3.91 | 4.11 | 3.78
3 | CACCCG | 1.41 | 1.76 | 1.77
4 | UGAUAG | 3 | 3.35 | 3.29
5 | AUGAUA | 3.08 | 3.49 | 3.64
6 | AUGAUG | 5.14 | 5.26 | 5.02
7 | UGAUAC | 2.41 | 2.83 | 2.87
8 | CGAUGA | 2.37 | 2.7 | 2.6
9 | UGUGAU | 2.53 | 2.8 | 2.72
10 | CUGAUG | 4.09 | 4.34 | 4.04
11 | UGAUGU | 4.24 | 4.51 | 4.13
12 | CAUGAU | 3.57 | 3.87 | 3.8
13 | GAUUGC | 2.21 | 2.33 | 2.1
14 | UGAUUG | 3.56 | 3.76 | 3.39
15 | AUUGAU | 3.54 | 3.72 | 3.67
16 | GAUGCC | 1.89 | 2.11 | 2.06
17 | AAUGAU | 3.66 | 3.89 | 3.94
18 | UGAUAA | 2.82 | 3.29 | 3.43
19 | GAUGGC | 2.5 | 2.55 | 2.36
20 | GCGAUG | 1.97 | 2.19 | 2.01
21 | ACUGAU | 2.99 | 3.2 | 3.11
22 | UUUGAU | 3.94 | 4.25 | 3.98
